Screening results: PubChem, several laboratories
PfM18AAP inh: blocks P. falciparum M18 aspartyl aminopeptidase | hit rate 1.2% among 290,000 | AID 1822 | inhibition, % at 7.35 µM | recombinant PfM18AAP, H-Glu-NHMec fluorogenic cleavage;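 active means inhibition above the campaign mean inhibition over all tested compounds plus 3 SD, cut at about 28% in these data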
PfGluPho inh: PfG6PD (Plasmodium falciparum) enzyme inhibition; PfGluPho enzyme, NADPH resazurin-diaphorase fluorescence; inhibition, % at 20 µM; hit rate 0.78% among 350,000;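 active means inhibition reaching at least a set limit at 20 µM in the primary screen, cut at about 59% in these data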
Cardio protect: myocardial damage modulation in H9c2 cells | H9c2 cardiomyocytes, H2O2 injury protection, ATPLite, 2 h | protection from H2O2 cell death, % at 20 µM | hit rate 0.63% among 360,000;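 active means compounds giving at least 50% protection of heart cells from peroxide-induced death in the single-dose screen, raw or plate-pattern-corrected value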
ALR H2O2 inh: blocks human ALR sulfhydryl oxidase activity. P55789. AID 485317. purified ALR, DTT oxidation, H2O2 HRP-luminol luminescence. inhibition, % (concentration not given with the values). hit rate 3.8% among 290,000;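 active means mean replicate inhibition above about 79%, with every replicate also reaching it, limit read from the data; inconclusive means only one of the two criteria met; inactive means mean below limit and not every replicate reaching it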
Target sequence (P55789 whole entry, looked up): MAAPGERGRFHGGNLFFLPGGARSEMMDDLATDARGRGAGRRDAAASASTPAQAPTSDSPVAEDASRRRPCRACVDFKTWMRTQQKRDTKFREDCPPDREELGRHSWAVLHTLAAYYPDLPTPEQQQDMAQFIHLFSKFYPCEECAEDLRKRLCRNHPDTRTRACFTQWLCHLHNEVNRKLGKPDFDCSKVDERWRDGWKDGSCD
PHOSPHO1 block: blocks human PHOSPHO1 phosphatase activity | recombinant PHOSPHO1, absorbance phosphatase assay | inhibition, % at 13.3 µM | hit rate 1.1% among 290,000 | AID 1565; in the data active means inhibition above about 60%
Target sequence (Q8TCT1 whole entry, looked up): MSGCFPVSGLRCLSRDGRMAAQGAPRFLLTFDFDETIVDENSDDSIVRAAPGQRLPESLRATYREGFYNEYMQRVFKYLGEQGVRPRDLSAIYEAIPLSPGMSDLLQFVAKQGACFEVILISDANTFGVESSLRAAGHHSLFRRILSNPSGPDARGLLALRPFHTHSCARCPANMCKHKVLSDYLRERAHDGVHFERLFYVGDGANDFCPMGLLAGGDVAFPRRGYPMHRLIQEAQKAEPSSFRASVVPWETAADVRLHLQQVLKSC
A number is an active result; 0 = inactive; ? = inconclusive; - = no result given. The list is not random: actives were taken first. Their share in the collection is about 5.6%.

SMILES | PfM18AAP inh | PfGluPho inh | Cardio protect | ALR H2O2 inh | PHOSPHO1 block
O=C(N/N=C/c1ccc(OC2CSC2)cc1)c1ccccc1 | 0 | 0 | 0 | 0 | 0
c1ccc2c(OCCCN3CCCCCC3)cccc2c1 | 0 | 0 | 0 | 0 | 0
COc1ccc(C(=O)N[C@H](C(=O)Nc2cccc(S(=O)(=O)N3CCOCC3)c2)C(C)C)cc1 | - | 0 | 0 | - | -
CC(C)c1ccc(/C=C2\SC(=O)N(CC(=O)NCCCn3ccnc3)C2=O)cc1 | 0 | 0 | 0 | 99 | 0
CSC[C@H]1CN(Cc2ccccc2)C(=O)[C@@H]1CC(=O)Nc1ccc(Br)cc1 | - | 0 | 0 | - | -
CCN(CC)C(=O)c1sc(NC(=O)C(C)C)c(C#N)c1C | 0 | 0 | 0 | 0 | 0
CCn1c(C)nc2cc(N)ccc21 | 0 | 0 | 0 | 98.1 | 0
Cc1[nH]n(-c2cccc3ccccc23)c(=O)c1/C=N/NC(=O)c1cccc([N+](=O)[O-])c1 | 0 | 0 | 56 | 0 | 0
COc1ccc(CCC(C)Nc2ccc(F)cc2)cc1 (stereo not given) | 0 | 0 | 0 | 98 | 0
COc1ccc(O)c(/C=N/NC(=O)c2ccc(CSc3nc(C)cc(C)n3)cc2)c1 | 0 | 0 | 57 | 0 | 0
COc1ccc(Nc2cc(C(=O)NCCCN3CCN(C)CC3)c3ccccc3n2)c(OC)c1 | 0 | 0 | 0 | 80.6 | 67.3
O=c1c2c3c(sc2ncn1/N=C/c1ccc([N+](=O)[O-])o1)CCCC3 | 0 | 0 | 0 | 0 | 0
CC(/C=C(\NC(=O)c1ccccc1)C(=O)N=Nc1c(O)[nH]c2ccc(C)cc12)=C\c1ccccc1 | 0 | 0 | 61.5 | 0 | 91.1
O=S(=O)(NCc1csc(-c2cccnc2)n1)c1ccc(Cl)s1 | 0 | 0 | 0 | 0 | 0
CCOc1ccc(N2C(=O)CC(Sc3nc4ccc(OCC)cc4s3)C2=O)cc1 (stereo not given) | 0 | 0 | 0 | 0 | -
Cc1ccccc1-c1nnc(SCC(=O)Nc2ccc3c(c2)OCCO3)n1N | 0 | 0 | 0 | 98 | 0
CCc1ccc(NC(=O)CN(C)S(=O)(=O)c2ccc3[nH]c(=O)oc3c2)cc1 | 0 | 0 | 0 | 0 | 0
CN1CCN(C(=O)Nc2ccccc2)CC1 | 0 | 0 | 0 | 0 | 63
COCCCNc1nc2c(c(=O)[nH]c(=O)n2C)n1CC(O)COc1ccccc1 (stereo not given) | 0 | 0 | 0 | 0 | 91.7
COc1cccc(NC(=O)CSCc2cc(=O)n3ccsc3n2)c1 | 0 | 0 | 0 | 99 | 0
O=C(NCCc1ccccc1)c1cc2sccc2n1Cc1ccccc1 | 0 | 0 | 0 | 0 | 0
COc1ccccc1NC(=O)CC(=O)Nc1ccccc1OC | 0 | 0 | 0 | 0 | -
Cc1ccccc1-n1c(O)c(/C=C/C=Nc2ccccc2)c(=O)[nH]c1=O | 0 | 0 | 0 | 0 | 0
O=S(=O)(NCc1nc2ccccc2[nH]1)c1ccccc1 | 0 | 0 | 0 | 0 | 72.6
CCN(CC)S(=O)(=O)c1ccc(=O)n(CC(=O)N2Cc3ccccc3CC2C(N)=O)c1 (stereo not given) | - | 0 | 0 | - | -
SMILES | PfM18AAP inh | PfGluPho inh | Cardio protect | ALR H2O2 inh | PHOSPHO1 block
COc1ccccc1C(=O)N1CCN(Cc2cccnc2)CC1 | 0 | 0 | 0 | 0 | 0
C(=C\c1ccccc1)/CSc1ccccn1 | 0 | 0 | 0 | 0 | 0
O=c1[nH]nc(-c2ccc(NCCO)c([N+](=O)[O-])c2)c2ccccc12 | 0 | 0 | 68 | 0 | 0
O=C(COC(=O)C1CC1)Nc1ccc(Cl)cc1Cl | - | 0 | 0 | 0 | -
CCOC(=O)CN=C1CC(C)(C)CC2=C1Sc1ncnc(N(C)C)c1N2 | 0 | 0 | 0 | - | 96.8
CCCCN(C)S(=O)(=O)c1ccc(C(=O)Nc2nnc(C3=COCCO3)o2)cc1 | 0 | 0 | 0 | 91 | 0
CSc1nsc(SC)c1C(=O)N1CCN(S(=O)(=O)c2ccc(C)cc2)C1C(C)C (stereo not given) | 0 | 0 | 83 | 0 | 0
CC(=O)N1C[C@H]2CON(C)[C@H]2C[C@H]1c1ccc(-c2ccc(C#N)cc2)cc1 | - | 0 | 0 | - | -
CCOC(=O)c1ccc(NC(=O)c2cc(OC)c(OC)c(OC)c2Br)cc1 | 0 | 0 | 0 | 0 | 0
COc1ccc(CNC(=O)[C@H](Cc2ccccc2)NC(=O)CC[C@H]2O[C@@H](n3ccc(=O)[nH]c3=O)[C@H](O)[C@@H]2O)cc1 | - | - | 0 | - | -
Cc1[nH]n(-c2ccccc2)c(=O)c1/C=N/NC(=O)COc1ccccc1[N+](=O)[O-] | 0 | 0 | 62 | 0 | 0
O=[N+]([O-])c1ccccc1/C=C/CN1CCN(Cc2ccc3c(c2)OCO3)CC1 | 0 | 0 | 0 | 0 | 0
COC(=O)c1c(NS(C)(=O)=O)sc2c1CCCC2 | 0 | 0 | 0 | 0 | 0
COc1ccccc1-n1c(CCC(=O)O)ccc1-c1ccccc1 | 0 | 0 | 0 | 90 | -
CC1CCCC(N2CCN(C(=O)c3ccc([N+](=O)[O-])cc3)CC2)C1 (stereo not given) | 0 | 0 | 0 | 0 | 0
CCOCCc1nn2c(=O)cc(CSCC(=O)Nc3ccccc3)nc2s1 | 0 | 0 | 0 | 99 | 0
COc1cc(OC)c(OC)cc1CN1CCN(Cc2ccco2)CC1 | 0 | 0 | 0 | 0 | 0
CN(C)C(CNC(=O)C1CCN(S(=O)(=O)c2cccc(Cl)c2Cl)CC1)c1ccccc1 (stereo not given) | 0 | 0 | 0 | 0 | 0
CC(C)n1c(/C=C/c2ccccc2)nc2ccccc21 | 0 | 0 | 0 | 0 | 0
O=S(=O)(c1ccc(NCc2ccccc2)cc1)N1CCOCC1 | 0 | 0 | 0 | 0 | 0
COc1cc(NC(=O)c2cccnc2)c(Cl)cc1NC(=O)c1ccc(Cl)cc1 | 0 | 0 | 0 | 0 | 0
CCN(CC)c1ccc2c(C)c(-c3ccc(N)cc3)c(=O)oc2c1 | 0 | 0 | 0 | 87.5 | 0
COC(=O)c1sccc1Oc1c(Cl)cccc1[N+](=O)[O-] | 0 | 0 | 0 | 0 | 0
COCC(C)n1c(C)cc(C(=O)CSc2ccc(NC(C)=O)cc2)c1C (stereo not given) | 0 | 0 | 0 | 98 | 0
Cc1cccc(NC(=O)c2ccc(F)c(S(=O)(=O)N3CCC4(CC3)OCCO4)c2)c1 | 0 | 0 | 0 | 0 | 64.7
SMILES | PfM18AAP inh | PfGluPho inh | Cardio protect | ALR H2O2 inh | PHOSPHO1 block
CC1CCCCC1NC(=O)Cn1ncc2ccccc21 (stereo not given) | 0 | 0 | 0 | 97 | 0
CC(C)C(NC(=O)c1ccc(F)cc1)C(=O)N1CCN(c2ccccn2)CC1 (stereo not given) | - | 0 | 0 | 0 | -
O=C(OCn1ncc(Cl)c(Cl)c1=O)c1cccc(C(F)(F)F)c1 | 0 | 0 | 0 | 97 | 0
CCCNC(=O)C[C@@H]1C[C@@H]2c3cc(NS(=O)(=O)c4ccc(OC)cc4)ccc3O[C@@H]2[C@@H](CO)O1 | - | 0 | 0 | - | -
CCC(=O)N(C)CCc1cc2c(c(OC)c1/C=N/Nc1ccc(C(=O)O)cc1)OCO2 | 0 | 0 | 0 | 98.7 | 0
CCn1c(C)nc2cc(C(=O)NNS(=O)(=O)c3ccc(C)c(C)c3)ccc21 | 0 | 0 | 0 | 81 | 0
CN(C)S(=O)(=O)c1cc(NC(=O)COC(=O)CC2Sc3ccccc3NC2=O)ccc1Cl (stereo not given) | - | 0 | 0 | 0 | -
COC(=O)c1cc(NC(=O)c2cccs2)ccc1N1CCOCC1 | 0 | 0 | 0 | 0 | 0
COC(=O)C(Cc1ccccc1)NC(=O)CCCC(=O)NCc1cccc(OC)c1 (stereo not given) | 0 | 0 | 0 | 0 | 0
Cc1ccn2c(Cc3ccccc3)c(-c3ccccc3)nc2c1 | - | 0 | 0 | - | -
COc1ccc(CCNC(=O)c2ccc3c(c2)NC(=O)C(C(C)C)N3)cc1OC (stereo not given) | 0 | 0 | 0 | 0 | 0
COc1ccccc1Nc1nc(-c2sc(NC(=O)c3ccc([N+](=O)[O-])cc3)nc2C)cs1 | 0 | - | - | 0 | 0
CC(=O)c1cccc(NC(=O)CSc2nc(=O)n(CCN3CCOCC3)c3c2CCC3)c1 | - | 0 | 0 | 0 | -
Oc1ccc(Nc2nc(-c3ccccc3)nc3ccccc23)cc1 | 0 | 0 | 0 | 97.8 | 0
